Measurements reported in PubChem BioAssay (Tox21).
Several values for one entry are separate records, joined by “and”; a condition that tells them apart may be missing. Equal values may be shown once. Results filed as inconclusive are left out. Entries that show only a call come without a potency. The source holds several records for some structures; these can differ, active in one and inactive in another. Activity calls are given as the source filed them. Unless noted, calls follow the shape of the dose curve; as a rule, active = well fitted curve in the direction sought with a large enough effect in the repeat runs; inconclusive = weak or mixed curves; inactive = no such curve, though single readings can be large; an effect the other way counts as inactive or inconclusive.

How the values were obtained:
[1] = qHTS assay to identify small molecule antagonists of the estrogen related receptor (ERR) signaling pathway from Tox21 library - cell viability counter screen (AID 1224834); also: nearly all actives have a fitted effect of over 30% in size; also: potency is read from the fitted curve at half-maximal effect
Method in brief: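 ERR reporter cells, 2,000 per well, rested 6 h, then exposed to compound in DMSO for 17.5 hours at 37 C. Viability read as fluorescence after 30 min with CellTiter-Fluor.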

[2] = molecular target: Luciferin 4-monooxygenase (Photinus pyralis) (UniProt P08659); test: qHTS assay to identify small molecule inhibitors of firefly luciferase (AID 1224835); also: nearly all actives have a fitted effect of over 25% in size; also: potency is read from the fitted curve at half-maximal effect
Method in brief: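 Inhibition of purified Photinus luciferase is measured by luminescence. Substrate levels (D-luciferin, ATP) sit at their KM values. Each compound is tested in a concentration series.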

[3] = qHTS assay to identify small molecule agonists of the constitutive androstane receptor (CAR) signaling pathway - cell viability counter screen (AID 1224836); also: nearly all actives have a fitted effect of over 45% in size; also: potency is read from the fitted curve at half-maximal effect
Method in brief: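 Double-stable HepG2 hepatoma cells (hCAR plus CYP2B6-2.2kb) are treated for 23 h at 37 C with test compounds in 15-point concentration series. PK11195 at 0.75 uM final is co-added. Cell viability is quantified by CellTiter-Fluor.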

[4] = qHTS assay to identify small molecule antagonists of the constitutive androstane receptor (CAR) signaling pathway - cell viability counter screen (AID 1224837); also: nearly all actives have a fitted effect of over 45% in size; also: potency is read from the fitted curve at half-maximal effect
Method in brief: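 HepG2 cells stably carrying hCAR and CYP2B6-2.2kb reporter, stimulated with 50 nM CITCO and compounds at 15 concentrations for 23 h at 37 C. Viability measured by CellTiter-Fluor fluorescence.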

[5] = molecular target: Nuclear receptor subfamily 1 group I member 3 (Homo sapiens) (UniProt Q14994); test: qHTS assay to identify small molecule antagonists of the constitutive androstane receptor (CAR) signaling pathway (AID 1224838); also: nearly all actives have a fitted effect of over 40% in size; also: potency is read from the fitted curve at half-maximal effect
Method in brief: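 HepG2 cells stably carrying hCAR and a CYP2B6-2.2kb luciferase reporter, seeded 4 hrs before compound (15 concentrations). Stimulated with 50 nM CITCO for 24 hr at 37 C. ONE-Glo luminescence read after 30 min at room temperature.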

[6] = qHTS assay to identify small molecule antagonists of the estrogen related receptor signaling pathway with the pleiotropic PPARgamma coactivator (PGC) from Tox21 10K library - cell viability counter screen (AID 1224840; active = well fitted cell-killing curve with a large enough effect in the repeat runs, not every such curve was filed as active; also: nearly all actives have a fitted effect of over 40% in size)
Method in brief: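 PGC/ERR cells (2,000/well) plated 6 h, then compound-treated for 17.5 h at 37 C. Viability measured by CellTiter-Fluor fluorescence after 30 min at 37 C, multiplexed with the pathway assay.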

[7] = molecular target: Nuclear receptor subfamily 1 group I member 3 (Homo sapiens) (UniProt Q14994); test: qHTS assay to identify small molecule agonists of the constitutive androstane receptor (CAR) signaling pathway (AID 1224839); also: nearly all actives have a fitted effect of over 15% in size; also: potency is read from the fitted curve at half-maximal effect
Method in brief: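 Readout: firefly luciferase luminescence via ONE-Glo. System: HepG2 double-stable for hCAR and CYP2B6-2.2kb. Conditions: 15-point compound titration, PK11195 at 0.75 uM final, 24 h incubation.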

[8] = qHTS assay to identify small molecule antagonists of the estrogen related receptor signaling pathway with the pleiotropic PPARgamma coactivator (PGC) from Tox21 10K library (AID 1224841; call rule not given here; also: actives are mostly falling curves and most rising ones were filed inactive; nearly all actives have a fitted effect of over 50% in size; also: potency is read from the fitted curve at half-maximal effect)
Method in brief: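 PGC/ERR cell line, 2,000 cells/well, pre-incubated 6 hours at 37 C, then exposed to compounds for 18 hours at 37 C; luciferase read with One-Glo luminescence after 30 min at room temperature.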

[9] = qHTS assay to identify small molecule agonists of the estrogen related receptor signaling pathway with the pleiotropic PPARgamma coactivator (PGC) from Tox21 10K library (AID 1224842); also: nearly all actives have a fitted effect of over 15% in size
Method in brief: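 Luminescence from One-Glo (30 min, room temperature) measured after PGC/ERR cells had 18 h at 37 C with pinned compound (23 nL in DMSO). Cells had been seeded at 2,000 per well and pre-incubated 6 h.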

[10] = qHTS assay to identify small molecule agonists of the estrogen related receptor signaling pathway with the pleiotropic PPARgamma coactivator (PGC) (AID 1224823)
Method in brief: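 PGC/ERR reporter cells were seeded, rested 6 h at 37 C/5% CO2, then exposed to compounds in DMSO by pin transfer for 18 h at 37 C. Luciferase activity was read as luminescence after One-Glo reagent and 30 min at room temperature.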

Sequence of Nuclear receptor subfamily 1 group I member 3 (Homo sapiens) (Q14994 whole entry, looked up): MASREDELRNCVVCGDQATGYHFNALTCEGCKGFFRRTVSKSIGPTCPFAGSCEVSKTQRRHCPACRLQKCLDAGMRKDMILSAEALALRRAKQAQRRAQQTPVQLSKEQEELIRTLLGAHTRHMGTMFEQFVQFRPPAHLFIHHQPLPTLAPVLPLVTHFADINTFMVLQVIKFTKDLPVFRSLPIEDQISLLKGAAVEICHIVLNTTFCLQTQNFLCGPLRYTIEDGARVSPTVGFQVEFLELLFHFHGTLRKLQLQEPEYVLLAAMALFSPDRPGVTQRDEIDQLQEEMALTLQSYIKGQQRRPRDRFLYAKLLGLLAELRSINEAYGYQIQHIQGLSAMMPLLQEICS
Sequence of Luciferin 4-monooxygenase (Photinus pyralis) (P08659 whole entry, looked up): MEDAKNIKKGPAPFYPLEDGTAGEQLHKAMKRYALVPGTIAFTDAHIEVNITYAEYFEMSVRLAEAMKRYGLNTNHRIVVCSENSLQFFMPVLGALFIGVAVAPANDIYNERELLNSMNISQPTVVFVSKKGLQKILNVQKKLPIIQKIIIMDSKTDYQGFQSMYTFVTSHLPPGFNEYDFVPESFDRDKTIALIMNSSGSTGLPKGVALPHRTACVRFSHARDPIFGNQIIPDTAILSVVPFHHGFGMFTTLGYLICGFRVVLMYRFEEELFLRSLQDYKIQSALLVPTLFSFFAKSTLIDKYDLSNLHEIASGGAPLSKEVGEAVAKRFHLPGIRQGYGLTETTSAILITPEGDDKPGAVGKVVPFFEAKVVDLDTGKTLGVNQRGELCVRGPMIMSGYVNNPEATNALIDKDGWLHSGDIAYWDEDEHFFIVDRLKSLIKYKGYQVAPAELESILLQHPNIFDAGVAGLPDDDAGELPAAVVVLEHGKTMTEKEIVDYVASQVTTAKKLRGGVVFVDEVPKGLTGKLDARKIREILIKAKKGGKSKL

SMILES	Potency [1]	Potency [2]	Potency [3]	Potency [4]	Potency [5]	Potency [6]	Potency [7]	Potency [8]	Potency [9]	outcome [10]
CN(C)C(=O)Nc1ccc(Cl)cc1	inactive	inactive	inactive	inactive	inactive	inactive	–	–	–	–
O=[N+]([O-])c1cccc2ccccc12	inactive	inactive	inactive	inactive	inactive	inactive	inactive	inactive	inactive	–
CCCCCCCCOC(=O)c1ccccc1C(=O)OCCCCCCCC	inactive	inactive	inactive	inactive	inactive	inactive	–	–	–	–
Oc1c(Cl)c(Cl)c(Cl)c(Cl)c1Cl	inactive	34.9 µM (active) and inactive	inactive	inactive	–	inactive	21.2 µM (active) and 15.4 µM (active)	–	–	–
CCCCOCCOP(=O)(OCCOCCCC)OCCOCCCC	inactive	inactive	inactive	inactive	–	inactive	inactive	–	–	–
O=C1C=CC(=O)C=C1	inactive	31.9 µM (active) and 22.4 µM (active)	inactive	inactive	inactive	inactive	inactive	–	–	–
C=CCc1ccc(OC)cc1	inactive	inactive	inactive	inactive	inactive	inactive	inactive	–	–	–
COP(=S)(OC)Oc1cc(Cl)c(Cl)cc1Cl	inactive	inactive	inactive	inactive	inactive	inactive	54.1 µM (active)	–	–	–
CNC(=O)N(C)c1nnc(C(C)(C)C)s1	inactive	inactive	inactive	inactive	inactive	inactive	inactive	–	–	–
CCCCCCOC(=O)c1ccccc1C(=O)OCCCCCC	inactive	inactive	inactive	inactive	inactive	inactive	27.9 µM (active) and 30.6 µM (active)	–	–	–
NCc1cccnc1	inactive	inactive	inactive	inactive	inactive	inactive	–	inactive	inactive	–
CC(C)N(C(=O)SCC(Cl)=C(Cl)Cl)C(C)C	inactive	inactive	inactive	inactive	inactive	inactive	–	–	–	–
CC(C)Oc1cc(-n2nc(C(C)(C)C)oc2=O)c(Cl)cc1Cl	inactive	inactive	inactive	inactive	–	inactive	60.3 µM (active) and 61.1 µM (active)	–	–	–
CCOC(=O)C(C)OC(=O)c1cc(Oc2ccc(C(F)(F)F)cc2Cl)ccc1[N+](=O)[O-] (configuration not stated)	inactive	inactive	inactive	inactive	–	inactive	54.2 µM (active) and inactive	24.2 µM (active)	inactive	–
C=CCN(CC=C)C(=O)C(Cl)Cl	inactive	inactive	inactive	inactive	–	inactive	inactive	–	–	–
Cc1c(COC(=O)[C@@H]2[C@H](/C=C(\Cl)C(F)(F)F)C2(C)C)cccc1-c1ccccc1	inactive	inactive	inactive	inactive	53.2 µM (active) and inactive	inactive	–	–	–	–
Nc1ccc(-c2ccc(N)c(N)c2)cc1N	48.4 µM (active)	35.5 µM (active)	inactive	inactive	–	–	–	–	–	–
CCC(C)(c1ccc(O)cc1)c1ccc(O)cc1	68.5 µM (active)	inactive	inactive	inactive	–	inactive	4.85 µM (active) and 3.06 µM (active)	48.5 µM (active)	inactive	–

SMILES	Potency [1]	Potency [2]	Potency [3]	Potency [4]	Potency [5]	Potency [6]	Potency [7]	Potency [8]	Potency [9]	outcome [10]
C=C(C)[C@H]1Cc2c(ccc3c2O[C@@H]2COc4cc(OC)c(OC)cc4[C@@H]2C3=O)O1	8.75 µM (active) and 8.63 µM (active) and 376 nM (active)	inactive	875 nM (active) and 1.54 µM (active) and 668 nM (active)	–	–	inactive	inactive	34.8 nM (active) and 4.9 nM (active)	inactive	inactive
CCCCC(CC)COC(=O)c1ccc(C(=O)OCC(CC)CCCC)c(C(=O)OCC(CC)CCCC)c1 (configuration not stated)	inactive	inactive	inactive	inactive	–	inactive	inactive	–	–	–
CCCCCCCCC(=O)NCc1ccc(O)c(OC)c1	inactive	inactive	inactive	inactive	–	inactive	inactive	–	–	–
N#Cc1cc(Br)c(O)c(Br)c1	inactive	inactive	inactive	inactive	–	inactive	inactive	54.4 µM (active) and 41.7 µM (active)	inactive	–
COC(=O)c1sccc1S(=O)(=O)NC(=O)Nc1nc(C)nc(OC)n1	inactive	inactive	inactive	inactive	inactive	inactive	inactive	–	–	–
Nc1ccncc1	inactive	inactive	inactive	inactive	inactive	inactive	–	–	–	–
C=CC(=O)OCCO	inactive	inactive	inactive	inactive	–	inactive	inactive	–	–	–
c1nc[nH]n1	inactive	inactive	inactive	inactive	inactive	inactive	–	inactive	inactive	–
C[C@]12CCC(=O)C(O)=C1CC[C@@H]1[C@@H]2CC[C@]2(C)C(=O)CC[C@@H]12	inactive	inactive	inactive	inactive	–	inactive	inactive	inactive	inactive	–
CC(C)(OOC(C)(C)c1ccccc1)c1ccccc1	inactive	inactive	inactive	inactive	inactive	inactive	–	inactive	inactive	–
N#CCCCl	inactive	inactive	inactive	inactive	inactive	inactive	inactive	–	–	–
COP(=O)(OC)OC	inactive	inactive	inactive	inactive	30.9 µM (active) and inactive	inactive	–	inactive	inactive	–
N#CC(Br)Br	inactive	inactive	inactive	inactive	inactive	inactive	inactive	–	–	–
NNC(N)=S	22.5 µM (active)	inactive	inactive	63.5 µM (active)	–	inactive	inactive	31.8 µM (active) and inactive	inactive	–
O=c1oc2ccccc2c(O)c1C(CC(O)c1ccc(-c2ccc(Br)cc2)cc1)c1ccccc1 (configuration not stated)	inactive	inactive	inactive	inactive	–	inactive	–	–	–	–
C=C(C)C(=O)OCC1CO1 (configuration not stated)	inactive	inactive	inactive	inactive	inactive	inactive	–	inactive	inactive	–
CCC(=O)O[C@H]1CC[C@H]2[C@@H]3CCC4=CC(=O)CC[C@]4(C)[C@H]3CC[C@]12C	inactive	inactive	inactive	inactive	–	inactive	inactive	–	–	–
Cc1cc(Cl)ccc1OCCCC(=O)O	inactive	73.8 µM (active)	inactive	inactive	inactive	inactive	inactive	–	–	–
